From PubChem BioAssay (NCI) come the findings set out here.

Some test systems named below: DU-145 prostate; K-562 leukemia; MALME-3M melanoma; MDA-MB-231 breast; RXF 393 renal; SF-268 CNS; SF-295 CNS; SF-539 CNS; UACC-257 melanoma; M14 melanoma; HCT-15 colon; HT29 colon; SNB-75 CNS; SNB-19 CNS; U251 CNS; PC-3 prostate; SK-MEL-5 melanoma; UACC-62 melanoma; LOX IMVI melanoma; SK-MEL-28 melanoma.
Common to all, as to assay: NCI-60 one-dose screen, 48 h (100 = growth as untreated, 0 = no growth, -100 = all killed)
What all share (conditions): 10 µM unless noted

SMILES strings stand for the structures. The panel holds about 83,000 compounds, 20% with a hit somewhere; the sample as a whole holds those more often.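 In brief: 96-well plates, 48 h treatment, single concentration, percent growth endpoint.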 Values without a mark were called inactive. Activity calls are given as the source filed them. The calls were made as follows: active = growth percent below 10; inactive = the rest.

Take `C=C(C)[C@@H]1CC[C@]2(C(=O)O)CC[C@]3(C)[C@H](CC[C@@H]4[C@@]5(C)C/C(=C/c6ccco6)C(=O)C(C)(C)[C@@H]5CC[C@]43C)[C@@H]12`: the growth in the test on DU-145 prostate was -35% [100 µM] (active); in the test with K-562 leukemia it was 8.08% [100 µM] (active); in the test with MALME-3M melanoma, -82.3% [100 µM] (active); in the test with MDA-MB-231 breast, -60.8% [100 µM] (active); in the test on RXF 393 renal, -98.2% [100 µM] (active); with SF-268 CNS it was -41.5% [100 µM] (active). Also, the growth was -82.8% [100 µM] (active) in the test with SF-295 CNS; -77.8% [100 µM] (active) with SF-539 CNS; -64.1% [100 µM] (active) in the test with UACC-257 melanoma; -62.6% [100 µM] (active) with M14 melanoma; -65.6% [100 µM] (active) in the test with HCT-15 colon; -56.2% [100 µM] (active) with HT29 colon. Moreover, the growth in the test on SNB-75 CNS was -70.3% [100 µM] (active); in the test with SNB-19 CNS, -51.5% [100 µM] (active); in the test with U251 CNS, -58.6% [100 µM] (active); in the test on PC-3 prostate it was -49.3% [100 µM] (active); in the test with SK-MEL-5 melanoma, -73.5% [100 µM] (active); in the test with UACC-62 melanoma, -97.6% [100 µM] (active). The values for the growth with LOX IMVI melanoma and with SK-MEL-28 melanoma were -60.6% [100 µM] (active) and -64.7% [100 µM] (active), respectively.
With `O=S(=O)(NCCCNc1nccc(-c2c(-c3cccc(F)c3)nc3occn23)n1)c1cccc2ccccc12`, the growth is 41.4% in the test on DU-145 prostate; 4.01% (active) in the test with K-562 leukemia; 31.1% in the test with MALME-3M melanoma; -0.0227% (active) with MDA-MB-231 breast; 47.9% with RXF 393 renal; 36.6% in the test with SF-268 CNS. Further, the growth is 52.8% in the test on SF-295 CNS; 61.8% with SF-539 CNS; 58.3% with UACC-257 melanoma; 31.8% in the test on M14 melanoma; 29.2% with HCT-15 colon; 5.59% (active) in the test on HT29 colon. In addition, the growth is 62.5% in the test on SNB-75 CNS; 64.7% in the test with SNB-19 CNS; 49.8% in the test on U251 CNS; 18.1% in the test on PC-3 prostate; 27% in the test on SK-MEL-5 melanoma; 31.5% with UACC-62 melanoma. Moreover, in the test on SK-MEL-28 melanoma, the growth is 64.9%.
As for `Cc1ccc(Cn2c(O)c(N=NC(=O)c3ccc(S(N)(=O)=O)cc3)c3ccccc32)cc1`, the growth in the test with DU-145 prostate was 107%; with K-562 leukemia it was 99.2%; in the test with MALME-3M melanoma, 97.1%; in the test on MDA-MB-231 breast it was 97.2%; in the test on RXF 393 renal, 91.2%; in the test on SF-268 CNS, 98.6%. Besides, the growth was 101% in the test with SF-295 CNS; 108% in the test on SF-539 CNS; 98% in the test on UACC-257 melanoma; 112% in the test on M14 melanoma; 106% with HCT-15 colon; 111% in the test with HT29 colon. The growth was 92.4% in the test on SNB-75 CNS; 100% in the test with SNB-19 CNS; 97.8% in the test with U251 CNS; 94.5% in the test on PC-3 prostate; 98.5% in the test with SK-MEL-5 melanoma; 86.7% in the test on UACC-62 melanoma. In addition, the growth in the test with LOX IMVI melanoma is 103%; in the test on SK-MEL-28 melanoma, 106%.
For `CC(C)[C@H]1COC(=O)N1[C@@H]1C(=O)N([C@@H](CCC(=O)N2CCN(C3CCCC3)CC2)C(=O)N[C@@H]2CCCc3ccccc32)[C@@H]1/C=C/c1cccc(Cl)c1`, the growth with DU-145 prostate is 65.3%; with K-562 leukemia, 45.5%; in the test on MALME-3M melanoma it was 82.3%; with MDA-MB-231 breast, 44.7%; with RXF 393 renal it was 50%; with SF-268 CNS it was 28.5%. Moreover, the growth in the test with SF-295 CNS was 54%; with SF-539 CNS, 68.9%; with UACC-257 melanoma it was 20.5%; with M14 melanoma, 36.6%; in the test with HCT-15 colon, 34.1%; in the test on HT29 colon it was 13%. In addition, the growth is 92% in the test with SNB-75 CNS; 56.6% in the test with SNB-19 CNS; 46.6% in the test with U251 CNS; 25.7% in the test with PC-3 prostate; 11.7% with SK-MEL-5 melanoma; 67.8% in the test on UACC-62 melanoma. The growth is -18.3% (active) with LOX IMVI melanoma and 71.7% in the test on SK-MEL-28 melanoma.
As to `COc1cc(C)cc2oc3oc(=O)c(C(=O)c4cc5cc(Br)ccc5o4)cc3c(=O)c12`, the growth in the test with DU-145 prostate is 113%; in the test with K-562 leukemia, 103%; with MALME-3M melanoma it was 98.8%; with MDA-MB-231 breast it was 105%; with RXF 393 renal, 116%; in the test with SF-268 CNS, 95%. Also, the growth was 103% with SF-295 CNS; 96.8% in the test on SF-539 CNS; 105% in the test with UACC-257 melanoma; 100% with M14 melanoma; 103% in the test with HCT-15 colon; 110% in the test with HT29 colon. The growth with SNB-75 CNS was 86.6%; with SNB-19 CNS it was 100%; with U251 CNS it was 102%; in the test with PC-3 prostate, 102%; in the test with SK-MEL-5 melanoma, 102%; in the test on UACC-62 melanoma it was 99.9%. Also, the growth with SK-MEL-28 melanoma is 106%.
In the case of `CCN(CC)c1cc(N)c(Cc2c(N)cc(N(CC)CC)cc2Cl)c(Cl)c1`, the growth in the test on DU-145 prostate was 67.4%; in the test on K-562 leukemia, 19.2%; with MALME-3M melanoma, 44.6%; with MDA-MB-231 breast, 48.5%; with RXF 393 renal, 63.7%; in the test on SF-268 CNS, 36.6%. The growth is 31.8% in the test with SF-295 CNS; 44.2% with SF-539 CNS; 12.4% in the test on UACC-257 melanoma; 52.5% in the test on M14 melanoma; 91.7% in the test with HCT-15 colon; 27.6% in the test on HT29 colon. Besides, the growth in the test with SNB-75 CNS was 8.86% (active); in the test with SNB-19 CNS it was 35.1%; in the test with U251 CNS it was 21.6%; with PC-3 prostate it was 38.4%; in the test with SK-MEL-5 melanoma it was -27.8% (active); in the test with UACC-62 melanoma, 47.5%. Further, the growth in the test on SK-MEL-28 melanoma was 53.2%.
On to `Nc1nc(Nc2ccccc2)c2ncn(Cc3ccc4c(c3)OCO4)c2n1`, for which the growth was 80.9% with DU-145 prostate; 15.7% in the test with K-562 leukemia; 53% with MALME-3M melanoma; 44% in the test on MDA-MB-231 breast; 52.8% in the test on RXF 393 renal; 62.8% with SF-268 CNS. Moreover, the growth with SF-295 CNS is 43.6%; with SF-539 CNS, 46%; in the test with UACC-257 melanoma it was 72.9%; in the test with M14 melanoma it was 16.3%; in the test with HCT-15 colon, 23.1%; with HT29 colon it was 20.6%. For the same molecule, the growth was 29.4% in the test on SNB-75 CNS; 54.4% in the test with SNB-19 CNS; 49.5% in the test on U251 CNS; 58.4% in the test with PC-3 prostate; 21.4% with SK-MEL-5 melanoma; 41.3% with UACC-62 melanoma. Besides, the growth in the test on SK-MEL-28 melanoma was 63.5%.
